The entries come from a sample that favours hits as a whole.
Pf apPOL inh: Pf-apPOL inhibitors, biochemical, fluorescence | inhibition, % at 10 µM | AID 1794808, 2022 | Recombinant Pf-apPOL, molecular beacon fluorescence, 1.5 h | Plasmodium falciparum apicoplast DNA polymerase (apPOL) | actives 0.25% (n = 210,000)
mHTT CaM bind: mutant huntingtin-calmodulin interaction inhibitors – biochemical, AlphaScreen, primary screen; actives 3.6% (n = 190,000); AlphaScreen His-mHTT/GST-CaM binding, luminescence; AID 1671202, 2021; inhibition, % at 15 µM; P42858;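 note: 0% = both proteins with DMSO and 100% = one protein alone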
* = called active by the depositor; . = no result shown; ! = a repeat was not active. Cut-off read from the data, not from the text of the source: active = inhibition above about 50%; inactive = the rest.

SMILES	Pf apPOL inh	mHTT CaM bind
COc1ccc(CNC(=O)c2cc3c(n2C)CCN(Cc2ccc(F)cc2)C3)cc1	-3	31
CC(=O)N1CCc2sc(S(=O)(=O)NCc3ccccc3)cc2C1	-4	-2
COCCCNC(=O)N1CCc2cn(CCOC)c3cccc(c23)C1	-1	4
COc1ccc(CC(=O)N2CCN(c3cccc(Cl)c3)CC2)cc1OC	2	55*
COc1ccc(C)cc1NC(=O)CSc1nnc(C)c(=O)[nH]1	-2	-17
O=C1Nc2ccc(Br)cc2/C1=C/c1ccc(O)cc1	-29	100*
Cc1ccc(CNc2ccc3c(c2)OCO3)cc1	0	100*
COc1cc(C(C[N+](=O)[O-])c2c(C)[nH]c3ccccc23)cc(OC)c1OC (stereo unspecified)	7	42
O=C(c1ccccc1)N1CCc2c(nc3cc(-c4ccccc4)[nH]n3c2=O)C1	51*	49
Cc1ccc(C(=O)N2CCN(C(=O)c3ccc([N+](=O)[O-])cc3)C2c2ccc(N(C)C)cc2)cc1 (stereo unspecified)	0	46
CCN(CC)c1ccc(C=Nc2cccc([N+](=O)[O-])c2C)cc1	5	2
COc1ccc(NCc2ccc(SC)cc2)cc1OC	0	80*
COc1ccc2c(C)nc(Nc3nc4ccccc4c(=O)[nH]3)nc2c1	-4	1
CCOc1ccc(OCCNC(=O)c2cccs2)cc1	-9	-18
O=C1OC(c2ccccc2F)=N/C1=C\c1cccc(Br)c1	0	8
Cc1ccccc1CN1CCCN(c2ncccc2-c2nc(C(C)C)no2)CC1	-2	-66
CCn1c(=O)c(-c2ccc(C(=O)NC(C)(C)C)cc2)nc2ccccc21	-1	0
Cc1nc(CCNC(=O)C2CCN(S(=O)(=O)c3ccc(C(C)(C)C)cc3)CC2)cs1	-5	0
O=C(c1ccc(Cn2ccnc2)cc1)N1CCN(Cc2nc3ccccc3[nH]2)CC1	-5	-7
COc1ccccc1-c1cc(=O)c2cc(N)ccc2o1	-9	6
Cc1cccc(CS(=O)(=O)Cc2ccc(C(=O)NCCc3ccc(Cl)cc3)o2)c1	-11	17
CC(C)c1ccc(NC(=O)C(c2ccccc2)N(C)C(=O)/C=C/c2ccc3c(c2)OCO3)cc1 (stereo unspecified)	2	8
O[C@H]1C[C@H](c2ccccc2)N(CC2CCCCC2)C[C@@H]1n1cc(-c2ccc(F)cc2)nn1	1	55*
CCS(=O)(=O)c1ccc(-c2nnc(NC(=O)C3CCCN(S(C)(=O)=O)C3)o2)cc1 (stereo unspecified)	-1	-1
CCC(=O)N1CCN(c2nc3c(s2)CC(C(=O)N(CC)CC)CC3)CC1 (stereo unspecified)	-2	5
SMILES	Pf apPOL inh	mHTT CaM bind
COc1ccc(C)cc1N(CC(=O)Nc1cccc(Br)c1)S(C)(=O)=O	-4	41
COc1cccc(CN2CC(C(=O)Nc3ccc(C)cc3)CC2=O)c1 (stereo unspecified)	-6	0
CC1(C)NC(=O)N(CC(O)CN(c2cccc([N+](=O)[O-])c2)S(=O)(=O)c2ccccc2)C1=O (stereo unspecified)	-6	0
Cc1ccnc(N2CCC(C(=O)NC3CC3)CC2)n1	1	-8
COc1ccc(NC(=O)C2(C)Oc3cccnc3NC2=O)c(OC)c1 (stereo unspecified)	-2	-2
COc1ccc(CCN2C(=O)CCC2(C)C(=O)NCc2ccc(C)cc2)cc1OC (stereo unspecified)	1	0
CC(CN1CCC(C(=O)N2CCOCC2)CC1)c1ccccc1 (stereo unspecified)	-6	3
O=C(Nc1nc(-c2cc([N+](=O)[O-])cs2)cs1)c1cc(-c2ccco2)on1	4	-10
Cc1oc(C(=O)O)cc1COc1cccc2cccnc12	0	74*
CCN(C(=O)c1ccc2[nH]c3c(c2c1)CN(C(C)=O)CC3)c1cccc(C)c1	-4	84*
Cc1nc2ccc3nc(NC(=O)c4ccccc4[N+](=O)[O-])sc3c2s1	3	30
CC(=O)Nc1cccc(N2CC(C(=O)NCc3cccc(Br)c3)CC2=O)c1 (stereo unspecified)	1	7
CC(C)(C)c1cc(C2=C(N3CCOCC3)C(=O)c3ccccc3C2=O)cc(C(C)(C)C)c1O	-2	86*
CN(C)/C=C1\N=C(c2ccccc2)c2cc(Cl)ccc2N(C)C1=O	3	51*
O=C(NCC(O)c1ccc(C(F)(F)F)cc1)C(c1ccccc1)c1ccccc1 (stereo unspecified)	-6	86*
Cc1ccnc(Nc2nc(CC(=O)NCCc3cccs3)cs2)c1	-18	15
Cc1cccc(N(S(=O)(=O)c2ccc(F)cc2)S(=O)(=O)c2ccc(F)cc2)n1	14	-4
COc1ccc(C2C(C#N)=C(N)Oc3n[nH]c(-c4cccs4)c32)c(OC)c1OC (stereo unspecified)	2	15
O=C(O)c1cc(Cl)ccc1-c1ccc(/C=C/c2cc(C(F)(F)F)[nH]c(=O)n2)o1	-1	13
CCC(=O)Nc1ccc(NC(=O)c2cccc([N+](=O)[O-])c2)cc1	2	-1
Cc1ccc(NC(=O)N2CCOc3ccccc32)cc1F	-7	-8
COc1cccc(-c2ccc(CN3C(C)C(=O)N(Cc4cn(Cc5ccco5)nn4)CCS3(=O)=O)cc2)c1OC (stereo unspecified)	0	2
CC12C=CC(C)(O1)C1C(=O)N(c3cccc(C(F)(F)F)c3)C(=O)C12 (stereo unspecified)	7	3
COc1ccc(C(NC(=O)C(C)C)c2ccc3cccnc3c2O)cc1 (stereo unspecified)	10	100*
O=C(CC1COc2ccccc2NC1=O)Nc1cccc2ccccc12 (stereo unspecified)	-80	69*
SMILES	Pf apPOL inh	mHTT CaM bind
O=C1NC(=Nc2ccccc2)S/C1=C/c1ccccc1F	6	2
Cc1cccc(C(=O)Nc2c(C)nc3sccn3c2=O)c1	4	-4
COc1ccccc1/C=C1\SC(=O)N(Cc2ccc(F)cc2)C1=O	-6	-3
CCN1CCN(C2CCN(C(=O)c3cc(C)cc(C)c3)CC2)C1=O	-2	95*
CSc1nnc(-c2nn(C)c3c2CN(C(=O)c2ccc(Br)o2)CC3)n1C	-1	-5
Cc1ccc(N2NC(=O)/C(=C\c3cccc(Br)c3)C2=O)cc1	-1	71*
O=C(NCCc1ccccc1)N1CCC2(CC1)Nc1ccccc1-n1cccc12	-2	69*
CN1C(=O)S/C(=C\c2ccc(Oc3ccc([N+](=O)[O-])cn3)cc2)C1=O	-3	7
COc1cc(C(CCN2CCOCC2)c2c(OC)cc(OC)c3c(-c4ccccc4)cc(=O)oc23)cc(OC)c1OC (stereo unspecified)	-22	75*
COc1ccccc1CNc1ccc2c(c1)ncn2-c1ccccc1OC	1	62*
Cc1ccc(C)n1-c1ccc(C(=O)NN)c(Cl)c1	2	31
Cc1[nH]c2ccccc2c1C(C[N+](=O)[O-])c1ccco1 (stereo unspecified)	-4	37
Cc1cccc2nnc(N3CCCC(C(=O)NCc4ccccc4)C3)n12 (stereo unspecified)	2	0
Cc1ccc(C(=O)N2CCC3(CC2)NC(=O)c2cc(F)ccc2N3C)c(C)c1	0	56*
Cn1ccnc1SCC(=O)N1c2ccccc2C(C)(c2ccc(Cl)cc2)CC1(C)C (stereo unspecified)	5	61*
COc1ccc(NCc2ccc(C)cc2C)cc1OC	1	83*

Screening results deposited in PubChem by University of Kansas High Throughput Screening Laboratory.
